# Reference: PubChem BioAssay
# Calls of active or inactive are those of the source. Unless noted, how the calls were made is not given here.
# What was measured:
# [1] = resazurin metabolic signal in HepG2 cells – cell-based, resazurin fluorescence, 24 h, PK04 Diversity Set, profiling panel (AID 1172); conditions: HepG2 viability, higher = more signal; further: test concentration not given here
# [2] = budding yeast growth changes without added modifier – OD600, strain BY4716, 24 h, basal condition, primary screen (AID 1173); conditions: S. cerevisiae BY4716 growth, OD600, 24 h; higher = more signal, called active from +8 up or from −8 down
# [3] = viability profiling in MM1S myeloma cells – cell-based, resazurin fluorescence, basal, 24 h, PK04 Diversity Set, profiling panel (AID 1174); conditions: higher = more signal, called active from +8 up or from −8 down;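 further: MM1S multiple myeloma cell line; test concentration not given here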
# [4] = biological target: Dihydroorotate dehydrogenase (quinone), mitochondrial (Plasmodium falciparum (isolate 3D7)) (UniProt Q08210); assay: inhibition of P. falciparum DHODH – biochemical, C-terminal His tag, absorbance 600 nm, primary screen (AID 1175); conditions: PfDHODH enzyme, DCIP absorbance 600 nm; higher = more signal, called active from +8 up or from −8 down;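 further: recombinant parasite enzyme with a five histidine tag at its C terminus; test concentration not given here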
# [5] = inhibition of PAO1 biofilm formation – strain PAO1, LB-PBS medium, absorbance 600 nm, primary screen (AID 1176); further: test concentration not given here; conditions: P. aeruginosa PAO1 growth/biofilm, A600, 12 h; higher = more signal
# [6] = growth modulation of vineyard yeast isolate – strain RM11-1a, OD600, basal, 24 h, primary screen (AID 1177);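 further: cultures grown under basal conditions with no added stressor; test concentration not given here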; conditions: S. cerevisiae RM11-1a growth, OD600, 24 h; higher = more signal, called active from +8 up or from −8 down
# [7] = growth of efflux-deficient E. coli DRC39 – strain DRC39, OD650, 24 h, E. coli filamentation inducers, primary screen (AID 1178);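 further: growth measured as culture turbidity by optical density at 650 nm; test concentration not given here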; conditions: E. coli DRC39 acrAB, higher = more signal, called active from +8 up or from −8 down
# [8] = growth of efflux-deficient E. coli DRC39 – strain DRC39, OD650, 48 h, E. coli filamentation inducers, primary screen (AID 1179);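 further: screen aims at cell division blockers that make cells filament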; conditions: E. coli DRC39 delta-acrAB growth, higher = more signal, called active from +8 up or from −8 down
# [9] = viability profiling in RPMI8226 myeloma cells – cell-based, resazurin fluorescence, basal, 24 h, PK04 Diversity Set, profiling panel (AID 1180); conditions: higher = more signal;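 further: RPMI8826 multiple myeloma cell line at 5000 cells per well; test concentration not given here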
# [10] = biological target: E3 ubiquitin-protein ligase XIAP (Homo sapiens) (UniProt P98170); assay: small molecules binding XIAP protein – biophysical, small-molecule microarray, fluorescence 635 nm, primary screen (AID 1181); conditions: higher = more signal;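 further: score merges 667 nm emission and signal to noise over triplicate slides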
# E3 ubiquitin-protein ligase XIAP (Homo sapiens), sequence (P98170 whole entry, looked up): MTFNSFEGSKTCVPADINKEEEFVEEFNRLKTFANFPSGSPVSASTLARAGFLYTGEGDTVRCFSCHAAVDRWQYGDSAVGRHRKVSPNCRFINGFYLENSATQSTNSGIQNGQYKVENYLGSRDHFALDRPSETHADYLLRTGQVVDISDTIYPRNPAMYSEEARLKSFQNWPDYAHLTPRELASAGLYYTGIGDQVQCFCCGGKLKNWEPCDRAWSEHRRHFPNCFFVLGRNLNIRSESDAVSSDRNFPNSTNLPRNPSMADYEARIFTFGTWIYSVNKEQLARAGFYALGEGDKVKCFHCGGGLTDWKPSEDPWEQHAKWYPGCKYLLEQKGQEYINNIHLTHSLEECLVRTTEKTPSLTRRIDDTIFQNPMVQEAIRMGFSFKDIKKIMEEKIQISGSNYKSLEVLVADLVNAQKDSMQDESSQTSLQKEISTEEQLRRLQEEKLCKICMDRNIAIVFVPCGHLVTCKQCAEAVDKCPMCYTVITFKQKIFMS
# Dihydroorotate dehydrogenase (quinone), mitochondrial (Plasmodium falciparum (isolate 3D7)), sequence (Q08210 whole entry, looked up): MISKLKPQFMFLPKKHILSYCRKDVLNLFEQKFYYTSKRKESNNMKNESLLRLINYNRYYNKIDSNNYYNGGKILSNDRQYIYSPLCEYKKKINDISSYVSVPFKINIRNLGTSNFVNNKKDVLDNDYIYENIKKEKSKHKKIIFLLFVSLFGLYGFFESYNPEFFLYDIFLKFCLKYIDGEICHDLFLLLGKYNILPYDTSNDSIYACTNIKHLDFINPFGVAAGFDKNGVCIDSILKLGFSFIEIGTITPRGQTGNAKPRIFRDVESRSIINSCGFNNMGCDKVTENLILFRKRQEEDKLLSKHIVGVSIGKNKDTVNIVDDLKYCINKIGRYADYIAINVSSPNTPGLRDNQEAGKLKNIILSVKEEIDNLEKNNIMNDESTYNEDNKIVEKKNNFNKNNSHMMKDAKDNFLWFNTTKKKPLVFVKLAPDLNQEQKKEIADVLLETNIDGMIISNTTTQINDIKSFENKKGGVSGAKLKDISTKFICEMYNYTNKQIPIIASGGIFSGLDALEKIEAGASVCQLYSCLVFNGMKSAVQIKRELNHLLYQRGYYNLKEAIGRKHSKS
Structure (SMILES),z-score [1],z-score [2],z-score [3],composite z-score [4],z-score [5],z-score [6],z-score [7],z-score [8],z-score [9],composite z-score [10]
C=CCN1C(=O)[C@@]2(O[C@@H](CCn3cc([C@H](O)c4ccccc4)nn3)[C@H]([Si](C)(C)c3ccc(OC)cc3)[C@H]2C)c2cc(NC(=O)c3ccc(OC)cc3)ccc21,-1.55,0.336 (inactive),-2.19 (inactive),0.874 (inactive),0.389 (inactive),2.42 (inactive),0.628 (inactive),0.146 (inactive),-2.35,0.176
NC(=O)[C@H]1[C@@H]2C(=O)O[C@@H](c3ccccc3)[C@@H](c3ccccc3)N2[C@@H](c2ccc(O)cc2)[C@]12C(=O)Nc1ccc(C#CC3(O)CCCCCC3)cc12,-0.518,-0.475 (inactive),0.522 (inactive),-0.885 (inactive),0.738 (inactive),-0.323 (inactive),0.249 (inactive),-0.815 (inactive),0.159,-0.102
O=C1N(Cc2ccccc2)c2ccccc2[C@H]2OC(c3ccc(OCCCO)cc3)=N[C@@]12CCS(=O)(=O)c1ccccc1,-0.362,1.21 (inactive),-0.56 (inactive),0.876 (inactive),1.47 (inactive),2.68 (inactive),0.244 (inactive),-0.939 (inactive),-0.509,0.12
CCCN1C(=O)[C@@]2(Cc3ccccc3)N=C(c3ccc(OCCCO)cc3)O[C@H]2c2ccccc21,0.167,-2.03 (inactive),-1.66 (inactive),-0.319 (inactive),1.02 (inactive),0.673 (inactive),0.248 (inactive),-0.319 (inactive),-1.57,-0.206
Cc1ccc(N2C(=O)c3ccccc3[C@](C)(C(=O)NC(C)C)[C@@H]2c2ccc(CO)cc2)nc1,-0.591,0.201 (inactive),0.761 (inactive),-3.7 (inactive),0.599 (inactive),-0.243 (inactive),0.381 (inactive),-0.111 (inactive),0.818,-0.272
COCCOC(=O)N1C(=O)[C@@]2(c3cc(C#CC4(O)CCCCCC4)ccc31)[C@H](C(=O)N1CCN(c3ncccn3)CC1)[C@H]1C(=O)O[C@H](c3ccccc3)[C@H](c3ccccc3)N1[C@@H]2c1ccc(O)cc1,-0.597,1.04 (inactive),-0.0906 (inactive),0.59 (inactive),0.545 (inactive),2.1 (inactive),-0.19 (inactive),0.37 (inactive),0.74,-0.177
C[N+](C)(C)CCCCCCNC(=O)[C@H]1C[C@H]2C(=O)N3CCC[C@H]3C(=O)N2[C@H]1c1cccc(OCCO)c1,0.473,-0.187 (inactive),-0.41 (inactive),-0.788 (inactive),-0.13 (inactive),-0.637 (inactive),0.12 (inactive),-0.271 (inactive),-0.767,0.135
C[C@]12C(=O)N(CCCO)[C@@H]3C(=O)N(c4ccc(Cl)cc4)CC=CC31O[C@@H]1/C=C\CCCOC(=O)C12 (stereo not given in full),-0.468,-0.0146 (inactive),-0.291 (inactive),0.0021 (inactive),-0.553 (inactive),-0.965 (inactive),-0.477 (inactive),-0.464 (inactive),-0.217,0.734
Cc1ccc(-c2cccc(=O)o2)cc1,-0.789,-2.2 (inactive),0.123 (inactive),-0.919 (inactive),-0.128 (inactive),-0.333 (inactive),-0.418 (inactive),-0.292 (inactive),-0.442,-0.0143
CCCCC(O)C1C=CC2C(=O)N(Cc3ccccc3)C(=O)C2N1n1cnnc1 (stereo not given),-1.23,0.0393 (inactive),-0.748 (inactive),0.504 (inactive),0.148 (inactive),-0.601 (inactive),-0.395 (inactive),-0.436 (inactive),-0.409,0.0937
O=C1C2C=CC(C(O)c3ccccn3)N(Nc3ccccc3)C2C(=O)N1c1ccccc1 (stereo not given),0.458,-1.07 (inactive),-0.702 (inactive),1.06 (inactive),0.35 (inactive),0.565 (inactive),-0.562 (inactive),-0.225 (inactive),0.16,0.109
NC(=O)NCC#Cc1ccc2c(c1)[C@]1(C(=O)N2)[C@H](c2ccc(OCCO)cc2)N2[C@H](c3ccccc3)[C@H](c3ccccc3)OC(=O)[C@H]2[C@@H]1C(=O)N1CCN(c2ncccn2)CC1,0.21,1.04 (inactive),0.963 (inactive),-0.858 (inactive),2.71 (inactive),2.58 (inactive),0.665 (inactive),0.773 (inactive),1.79,-0.149
COc1cccc(C[C@H]2C[C@@H](CO[Si](C(C)C)(C(C)C)C(C)C)N3C(=O)[C@]4(C(C)=O)O[C@]23[C@H]2C(=O)N(C)C(=O)[C@H]24)c1,-1.03,2.01 (inactive),-0.713 (inactive),0.564 (inactive),1.32 (inactive),0.979 (inactive),-0.356 (inactive),-0.152 (inactive),-2.81,0.0264
C[N+](C)(C)CCCC[C@@H]1NC(=O)[C@@H]2C[C@H](C(=O)O)[C@H](c3cccc(OCCO)c3)N2C1=O,0.72,-0.219 (inactive),0.838 (inactive),0.284 (inactive),-0.351 (inactive),-0.126 (inactive),1.13 (inactive),1.36 (inactive),0.826,-0.131
C[C@H]1NC(=O)C([C@@H](C)OCc2ccccc2)NC(=O)[C@@]23C(=O)N[C@@H](Cc4ccccc4)C2[C@H](C)[C@@]2(C)O[C@H]2C3/C=C/CC/C=C/CNC1=O (stereo not given in full),-1.3,-0.782 (inactive),0.737 (inactive),0.855 (inactive),-0.766 (inactive),0.604 (inactive),1.36 (inactive),0.336 (inactive),0.189,0.13
CC1CC/C=C\[C@H]2OC34C=CCN(Cc5ccccc5)C(=O)[C@H]3N(CCO)C(=O)[C@@H]4C2C(=O)O1 (stereo not given in full),-0.811,-0.73 (inactive),0.32 (inactive),0.622 (inactive),-0.758 (inactive),0.606 (inactive),0.98 (inactive),0.566 (inactive),0.301,-0.147
CN(C)C(=O)[C@@]1(CCC(=O)OC(C)(C)C)N=C(c2ccc(OCCCO)cc2)O[C@H]1c1ccccc1N=[N+]=[N-],0.506,0.314 (inactive),-1.36 (inactive),0.645 (inactive),1.35 (inactive),1.98 (inactive),0.306 (inactive),-0.264 (inactive),-0.839,0.0428
[N-]=[N+]=Nc1ccccc1[C@@H]1OC(c2ccc(OCCCO)cc2)=N[C@]1(CCS(=O)(=O)c1ccccc1)C(=O)NCc1ccccc1,-0.287,1.18 (inactive),-0.37 (inactive),-2.59 (inactive),0.727 (inactive),1.4 (inactive),0.439 (inactive),1.01 (inactive),-0.893,0.125
COC(=O)C(CC#Cc1ccc2c(c1)[C@]1(C(=O)N2)[C@H](c2ccc(O)cc2)N2[C@H](c3ccccc3)[C@H](c3ccccc3)OC(=O)[C@H]2[C@@H]1C(=O)O)C(=O)OC,0.464,0.338 (inactive),-0.134 (inactive),-1.59 (inactive),0.875 (inactive),-0.316 (inactive),-0.0388 (inactive),-0.286 (inactive),-0.0316,-0.374
COC(=O)[C@@]1(Cc2ccc(OC)cc2)[C@H]2c3cc(C(=O)N4CCCC4)n(CCF)c3C[C@H]2CN1C(=O)c1ccccc1,-0.952,1.1 (inactive),-2.21 (inactive),0.0648 (inactive),1.06 (inactive),0.977 (inactive),-1.52 (inactive),-1.09 (inactive),-1.72,-0.0471
COc1ccc(CCNC(=O)[C@@H]2c3ccccc3C(=O)N(Cc3ccccc3C(F)(F)F)[C@H]2c2ccc(CO)cc2)cc1,0.743,0.415 (inactive),0.711 (inactive),0.717 (inactive),-0.77 (inactive),1.51 (inactive),0.709 (inactive),0.633 (inactive),0.837,0.0819
COC(=O)C(CC#Cc1ccc2c(c1)[C@]1(C(=O)N2)[C@H](C(=O)N2CCc3cc(OC)c(OC)cc3C2)[C@H]2C(=O)O[C@H](c3ccccc3)[C@H](c3ccccc3)N2[C@@H]1c1ccc(OCCO)cc1)C(=O)OC,-0.0956,2.36 (inactive),-0.229 (inactive),-6.24 (inactive),3.55 (inactive),4.29 (inactive),-0.538 (inactive),0.704 (inactive),-0.0688,0.23
COc1ccc(C#Cc2ccc3c(c2)[C@]2(C(=O)N3)[C@H](c3ccc(OCCO)cc3)N3[C@H](c4ccccc4)[C@H](c4ccccc4)OC(=O)[C@H]3[C@@H]2C(=O)N2CCN(c3ncccn3)CC2)cc1,1.45,1.56 (inactive),1.48 (inactive),-1.7 (inactive),1.66 (inactive),1.92 (inactive),0.101 (inactive),-0.344 (inactive),1.61,0.16
CN(C)CCCCNC(=O)[C@H]1C[C@H]2C(=O)N[C@@H](CCCC[N+](C)(C)C)C(=O)N2[C@H]1c1cccc(OCCO)c1,0.49,0.168 (inactive),0.505 (inactive),-0.119 (inactive),1.06 (inactive),-0.557 (inactive),-0.163 (inactive),-0.853 (inactive),-0.0588,-0.243
